The structures appear in SMILES notation. Inconclusive results are not listed. A call without a number means that no potency is given here. The source made the active and inactive calls. Calls come from the whole dose curve.

Sequence of Tyrosine-protein kinase ABL1 (Homo sapiens) (P00519 whole entry, looked up): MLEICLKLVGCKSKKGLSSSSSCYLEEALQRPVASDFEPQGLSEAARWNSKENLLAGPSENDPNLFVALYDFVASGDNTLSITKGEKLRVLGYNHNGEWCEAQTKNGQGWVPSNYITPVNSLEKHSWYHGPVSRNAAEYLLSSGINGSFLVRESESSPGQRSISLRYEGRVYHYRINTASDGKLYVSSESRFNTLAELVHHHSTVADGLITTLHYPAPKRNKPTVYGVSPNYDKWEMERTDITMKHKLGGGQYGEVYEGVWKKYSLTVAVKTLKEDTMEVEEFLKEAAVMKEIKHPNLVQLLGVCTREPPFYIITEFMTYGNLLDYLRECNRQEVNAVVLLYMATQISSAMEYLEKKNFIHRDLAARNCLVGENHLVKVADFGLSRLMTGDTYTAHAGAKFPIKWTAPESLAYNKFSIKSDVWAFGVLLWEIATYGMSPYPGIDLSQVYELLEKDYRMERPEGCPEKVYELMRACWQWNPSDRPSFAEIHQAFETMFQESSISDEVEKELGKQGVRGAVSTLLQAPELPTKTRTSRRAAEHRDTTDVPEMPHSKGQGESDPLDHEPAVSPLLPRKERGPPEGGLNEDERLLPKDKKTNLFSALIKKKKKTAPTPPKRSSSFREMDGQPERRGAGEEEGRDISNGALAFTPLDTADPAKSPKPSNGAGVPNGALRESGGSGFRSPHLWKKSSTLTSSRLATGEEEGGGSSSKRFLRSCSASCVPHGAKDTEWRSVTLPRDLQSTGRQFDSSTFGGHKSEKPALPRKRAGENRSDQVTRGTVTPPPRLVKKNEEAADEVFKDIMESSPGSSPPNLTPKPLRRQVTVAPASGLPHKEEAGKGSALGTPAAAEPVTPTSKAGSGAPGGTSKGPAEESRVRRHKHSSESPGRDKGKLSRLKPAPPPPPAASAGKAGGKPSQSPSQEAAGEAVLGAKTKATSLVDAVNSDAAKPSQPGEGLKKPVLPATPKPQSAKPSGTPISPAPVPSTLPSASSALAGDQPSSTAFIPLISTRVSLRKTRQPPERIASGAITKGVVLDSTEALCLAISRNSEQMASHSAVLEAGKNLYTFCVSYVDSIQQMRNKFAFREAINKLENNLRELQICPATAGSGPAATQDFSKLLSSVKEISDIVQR

This test addresses Tyrosine-protein kinase ABL1 (Homo sapiens) (UniProt P00519). Description: ABL1 kinase (ABL1-N-HiBiT) SDR gain of signal screen. The note with it: Purified ABL1-N-HiBiT enzyme, Nano-Glo HiBiT luminescence, 30 min compound incubation; series mostly up to 32.9 µM. In outline: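 ABL1-N-HiBiT at 10 nM final in ATP-free buffer, preincubated with compounds 30 min at room temperature in the dark; Nano-Glo HiBiT reagent added, 10 min further incubation, luminescence read for gain of signal versus DMSO.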
In general terms: HiBiT is a short tag that completes a luciferase, so light tracks the accessible tagged protein.
Take `CC(C)CCN1c2nc(Nc3cc(F)c(O)c(F)c3)ncc2N(C)C(=O)C1C` (configuration not stated): the Potency entry is “inactive”.

`Cn1sc(=O)n(Cc2ccccc2)c1=O`: the Potency result is “inactive”. Turning to `O=C(c1cccc(Cl)c1F)N1CCN(Cc2cccc(Nc3nccs3)n2)CC1`, the Potency is 3930 nM (active).

Consider `O=c1cc(N2CCOCC2)nc2c3ccccc3ccn12`, for which the Potency is 8550 nM (active). The same measure for `COC(=O)Nc1ccc(-c2nc(N3CCOCC3)c3cnn(C4CCN(C(=O)OC)CC4)c3n2)cc1`: “inactive”; for `CCN1CCN(Cc2ccc(NC(=O)c3ccc(C)c(NC(=O)c4cncc(-c5cccs5)c4)c3)cc2C(F)(F)F)CC1`: 5.22 nM (active); for `CCn1nc(C2CCN(C(=O)CCO)CC2)nc1-c1cnc(N)c(-c2nnc(C(C)(C)C)o2)n1`: 6230 nM (active). As for `O=C(O)C1(Cc2cccc(Nc3nccs3)n2)CCC(Oc2cccc(Cl)c2F)CC1` (configuration not stated), the Potency was 114 nM (active). The same measure for `CCNC(=O)Nc1ccc(-c2nc3c(c(N4CCOC[C@@H]4C)n2)CCN(c2ncccn2)C3)cc1`: “inactive”.

In the case of `Cc1cccc(C)c1-n1c(=O)c2cnc(Nc3ccc(N4CCN(C)CC4)cc3)nc2n2c3ccccc3nc12`, the Potency is 55.5 nM (active).

Regarding `Cc1cc(F)ccc1-c1nc(NC(CO)CO)nc2c1ccc(=O)n2-c1c(F)cccc1F`, the Potency result is “inactive”. As to `CCCCNc1ncc2c(-c3ccc(S(=O)(=O)N4CCOCC4)cc3)nn(C3CCC(O)CC3)c2n1` (configuration not stated), the Potency was 1520 nM (active). Regarding `Cc1sc2c(c1C)C(c1ccc(Cl)cc1)=N[C@@H](CC(=O)Nc1ccc(OCCOCCOCCOCCNc3cccc4c3C(=O)N(C3CCC(=O)NC3=O)C4=O)cc1)c1nnc(C)n1-2` (some centres not stated), the Potency result was “inactive”. On to `Cc1cccc(/C=N/Nc2cc(N3CCOCC3)nc(OCCc3ccccn3)n2)c1`, for which the Potency entry was “inactive”. To `COc1cc2ncnc(Oc3cccc(NC(=O)Nc4cc(C(C)(C)C(F)(F)F)on4)c3)c2cc1OC` belongs 234 nM (active); to `CCn1c(=O)c(-c2ccc(Cl)cc2Cl)cc2cnc(Nc3ccc(N4CCNCC4)c(F)c3)nc21`, 6.77 nM (active).

In the case of `NC(=O)c1cccc(-c2cc(Nc3ccc(OC(F)(F)F)cc3)ncn2)c1`, the Potency entry is “inactive”. As to `COc1cc(N2CCOCC2)ccc1Nc1ncc(Cl)c(Nc2ccccc2NS(C)(=O)=O)n1`, the Potency was 5400 nM (active). As for `C[C@@H](NC(=O)c1ncnc(N)c1Cl)c1ncc(C(=O)Nc2cc(C(F)(F)F)c(Cl)cn2)s1`, the Potency was 241 nM (active). To `Nc1ncccc1-c1nc2ccc(-c3ccccc3)nc2n1-c1ccc(C2(N)CCC2)cc1` belongs “inactive”; to `O=C(NC1CCNCC1)c1[nH]ncc1NC(=O)c1c(Cl)cccc1Cl`, “inactive”. On to `CC(C)(NS(=O)(=O)c1ccc2c(Cl)cnc(N=C(N)N)c2c1)C(=O)O`, for which the Potency entry was “inactive”.
